This note sets out measurements from PubChem BioAssay (NCI).

Test systems include SR leukemia; RPMI-8226 leukemia; OVCAR-8 ovarian; OVCAR-5 ovarian; OVCAR-4 ovarian; IGROV1 ovarian; HS 578T breast; NCI/ADR-RES ovarian; OVCAR-3 ovarian; SK-OV-3 ovarian.
What all share (assay): NCI-60 one-dose screen, 48 h (100 = growth as untreated, 0 = no growth, -100 = all killed)
What all share (settings): 10 µM unless noted

The panel holds about 83,000 compounds, 20% with a hit somewhere; the sample as a whole holds those more often.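 Assay: single dose, 48 h. Readout: percent growth (0 = no net growth; negative = cell death). Active: <10.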 Unmarked numbers belong to inactive results. Activity calls are given as the source filed them.

`O=S(=O)(c1ccccc1)n1ccc(-c2ccc3c(c2)CCO3)n1`: the growth with SR leukemia was 73.3%; in the test on RPMI-8226 leukemia, 62.4%; with OVCAR-8 ovarian, 84%; in the test on OVCAR-5 ovarian, 103%; with OVCAR-4 ovarian it was 70.1%; in the test with IGROV1 ovarian, 75.7%. The growth with HS 578T breast is 102%; with NCI/ADR-RES ovarian it was 76%.

As for `CCN1C(=O)N(CC)C2Nn3c(s/c(=C4\C(=O)N(C5CCCC5)c5ccccc54)c3=O)=NC21` (stereo not given), the growth in the test on SR leukemia was 34.8%; in the test with RPMI-8226 leukemia it was 54.1%; in the test with OVCAR-8 ovarian it was 60.2%; in the test on OVCAR-5 ovarian it was 77.5%; in the test on OVCAR-4 ovarian, 55.7%; with IGROV1 ovarian, 67.3%. Further, the figures for the growth in the test with OVCAR-3 ovarian, in the test on HS 578T breast and in the test with NCI/ADR-RES ovarian were 40.8%, 62% and 10.9%, respectively.

On to `CCN(CC)CCCNc1nc(C)cc(Nc2ccc3nc(C)cc(N)c3c2)n1`, for which the growth with SR leukemia was 110%; in the test with RPMI-8226 leukemia, 102%; in the test with OVCAR-8 ovarian, 106%; in the test on OVCAR-5 ovarian, 102%; in the test on OVCAR-4 ovarian, 116%; in the test with IGROV1 ovarian, 97.8%. Moreover, the growth in the test on OVCAR-3 ovarian is 106%; in the test with HS 578T breast, 109%; with NCI/ADR-RES ovarian it was 101%.

On to `C=C1C(=O)O[C@H]2[C@H]1CC/C(COC(=O)NCc1cc(OC)cc(OC)c1)=C\CC[C@@]1(C)O[C@@H]21`, for which the growth was 3.61% (active) with SR leukemia; 5.14% (active) in the test with RPMI-8226 leukemia; -9.79% (active) in the test on OVCAR-8 ovarian; 18.1% in the test on OVCAR-5 ovarian; 9.29% (active) in the test with OVCAR-4 ovarian; -76.8% (active) with OVCAR-3 ovarian. Moreover, the figures for the growth in the test with HS 578T breast and in the test on NCI/ADR-RES ovarian were 37.1% and 63.4%, respectively.

On to `COc1ccc2c(c1)NC(=O)CN2c1nc(C)nc2ccccc12`, for which the growth with SR leukemia was 18.8%; with RPMI-8226 leukemia, 45.2%; with OVCAR-8 ovarian, 12.5%; in the test on OVCAR-5 ovarian, 51.5%; with OVCAR-4 ovarian, 45.5%; in the test on OVCAR-3 ovarian, -13.9% (active). Further, the growth was 40% in the test with HS 578T breast and 14% with NCI/ADR-RES ovarian.

`CC(C)C[C@H](NC(=O)Cn1ccc(NCc2ccccc2)cc1=O)B(O)O`: the growth in the test on SR leukemia is 5.45% (active); in the test with RPMI-8226 leukemia it was -13.9% (active); in the test with OVCAR-8 ovarian, 51.3%; with OVCAR-5 ovarian it was 38.9%; in the test with OVCAR-4 ovarian, 48.2%; with IGROV1 ovarian, 41.1%. The figures for the growth with OVCAR-3 ovarian, in the test with HS 578T breast and in the test with NCI/ADR-RES ovarian were -54.5% (active), 8.69% (active) and 80.7%, respectively.

On to `COc1ccc(NC(=S)/N=c2\oc3c(OC)cccc3cc2-c2cc3ccccc3[nH]2)cc1`, for which the growth in the test with SR leukemia is 103%; with RPMI-8226 leukemia, 105%; in the test on OVCAR-8 ovarian, 54.8%; with OVCAR-5 ovarian, 91.5%; with OVCAR-4 ovarian, 56.4%; in the test on IGROV1 ovarian, 63.1%. Also, the results for the growth in the test with OVCAR-3 ovarian, in the test with HS 578T breast and in the test with NCI/ADR-RES ovarian were 79.7%, 36.4% and 56.7%, respectively.

Consider `COc1ccc(C(=O)c2cc(OC)c(OC)c(OC)c2)cc1/C=C/C(=O)c1ccc(OC)c(OC)c1`, for which the growth with SR leukemia is 3.96% (active); with RPMI-8226 leukemia it was 8.82% (active); in the test with OVCAR-8 ovarian it was 26.1%; with OVCAR-5 ovarian it was 0.936% (active); in the test on SK-OV-3 ovarian, 38.4%; with IGROV1 ovarian, 29.7%. Moreover, the growth is -22.1% (active) with OVCAR-3 ovarian, 31.5% with HS 578T breast and 19% in the test with NCI/ADR-RES ovarian.

Consider `C=CCn1c(C)nc2ccc(Nc3nc(Nc4ccc(F)cc4)nc4ccccc34)cc21`, for which the growth in the test on SR leukemia was 22.4%; with OVCAR-8 ovarian, 33.4%; in the test with OVCAR-5 ovarian it was 81.3%; in the test on OVCAR-4 ovarian, 48.3%; in the test on SK-OV-3 ovarian, 98.6%; with IGROV1 ovarian it was 51.1%. Further, the figures for the growth in the test on OVCAR-3 ovarian, in the test on HS 578T breast and with NCI/ADR-RES ovarian were 51.2%, 54.4% and 38.4%, respectively.

On to `O=C(Nc1ccc(OCc2nnc(-c3ccc(Cl)cc3)o2)c(F)c1)Nc1ccc(Cl)c(Cl)c1`, for which the growth was 21.4% in the test with SR leukemia; 57% in the test on RPMI-8226 leukemia; 60.2% with OVCAR-8 ovarian; 66.6% in the test on OVCAR-5 ovarian; 60.6% with SK-OV-3 ovarian; 66.5% in the test on IGROV1 ovarian. Further, the growth with OVCAR-3 ovarian is 25.9%; in the test on NCI/ADR-RES ovarian it was 65.2%.

Take `N#CC1=C(N)n2nc(-c3ccncc3)nc2NC1c1cccc2ccccc12` (stereo not given): the growth in the test with SR leukemia is 80.3%; in the test with OVCAR-8 ovarian, 92.7%; with OVCAR-5 ovarian, 100%; with OVCAR-4 ovarian, 80.4%; in the test with SK-OV-3 ovarian, 98.2%; with IGROV1 ovarian, 91.2%. Also, the figures for the growth in the test with OVCAR-3 ovarian, in the test on HS 578T breast and in the test with NCI/ADR-RES ovarian were 97.4%, 80.5% and 91.9%, respectively.

For the compound `CC(=O)C1CCC(C)=CC1=O` (stereo not given), the growth was 101% in the test on SR leukemia; 100% in the test on OVCAR-8 ovarian; 103% in the test with OVCAR-5 ovarian; 107% in the test with OVCAR-4 ovarian; 100% with SK-OV-3 ovarian; 102% with IGROV1 ovarian. The growth in the test with OVCAR-3 ovarian was 108%; in the test with HS 578T breast, 122%; with NCI/ADR-RES ovarian, 95.6%.

Take `C/C1=C\CCC2(C)OC2CC2CCC(C)(O)C(CC1)C2(C)C` (stereo not given): the growth in the test with SR leukemia was 92.4%; in the test with OVCAR-8 ovarian, 89.8%; in the test with OVCAR-5 ovarian, 112%; with OVCAR-4 ovarian, 99.7%; in the test with IGROV1 ovarian, 93.9%; with OVCAR-3 ovarian, 118%. Moreover, the growth was 83.8% in the test on HS 578T breast and 104% in the test on NCI/ADR-RES ovarian.

Regarding `Nc1c(C(=O)Nc2c(Cl)cccc2Cl)sc2nc3c(cc12)CCCCC3`, the growth was 16.7% in the test with SR leukemia; 51.8% in the test on OVCAR-8 ovarian; 79.8% with OVCAR-5 ovarian; 56.6% in the test on SK-OV-3 ovarian; 73% in the test with IGROV1 ovarian; 52.8% with OVCAR-3 ovarian. Also, the growth in the test with HS 578T breast is 59%; in the test on NCI/ADR-RES ovarian it was 53.5%.
